PubChem BioAssay (Tox21)
“And” between values parts separate entries of the source, which are not always exact repeats. Equal values may be shown once. Inconclusive results are not listed. The source made the active and inactive calls. Unless noted, the call rests on the fitted dose curve; in most records, active means well fitted curve in the direction sought with a large enough effect in the repeat runs; inconclusive means weak or mixed curves; inactive means no such curve, though single readings can be large; an effect the other way counts as inactive or inconclusive.

Legend:
[1] = qHTS assay to identify small molecule agonists of the androgen receptor (AR) signaling pathway in the presence of an antagonist - cell viability counter screen (AID 1259379); further: nearly all actives have a fitted effect of over 25% in size; further: potency means the concentration at half of the fitted maximal effect
Summary of the method: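 MDA-kb2 human breast carcinoma cells (stable MMTV-luciferase, AR/GR responsive) were seeded 3,000 cells/well, pre-incubated 5 hr at 37C without CO2, then given 3.0uM nilutamide and compounds at 15 concentrations for 16 hr. Viability was read by CellTiter-Fluor fluorescence.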

[2] = qHTS assay to identify small molecule antagonists of the estrogen receptor beta (ER-beta) signaling pathway - cell viability counter screen (AID 1259382); further: nearly all actives have a fitted effect of over 55% in size; further: potency means the concentration at half of the fitted maximal effect
Summary of the method: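 ER-beta-UAS-bla HEK293T cells (2,000/well, 2% charcoal-stripped FBS) were pre-incubated 6 hr at 37C, then given compound plus 1nM final 17-beta-estradiol for 16 hr. Viability was read in the same wells by CellTiter-Glo luminescence after 30 min at room temperature.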

[3] = qHTS assay to identify small molecule agonists or antagonists of the thyroid stimulating hormone receptor (TSHR) signaling pathway - wild type cell line counter screen (AID 1259384; calls by dose curve; further: on the % scale 0 is the no-effect control and ±100 the full control effect)
Summary of the method: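 Wild-type HEK293 cells were plated 18 h at 37 C/5% CO2, pin-dosed with compound plus Ro20-1724 medium, held 30 min at room temperature, then given cAMP-d2 and anti-cAMP-cryptate; fluorescence was read after 1 h. Fifteen concentrations, triplicate.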

[4] = qHTS assay to identify small molecule agonists of the estrogen receptor alpha (ER-alpha) signaling pathway in the presence of an antagonist - cell viability counter screen (AID 1259386);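 further: cells exposed to compounds for 22 h at 37 °C before the viability read; nearly all actives have a fitted effect of over 30% in size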; further: potency means the concentration at half of the fitted maximal effect
Summary of the method: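 VM7Luc4E2 cells (endogenous full-length ER-alpha, 4×ERE-luciferase) were held 5 days in phenol red-free medium with 10% charcoal-stripped FBS, plated, then given 10.0nM ICI-182,780 and compounds at 15 concentrations for 22hr at 37C; viability read by CellTiter-Fluor fluorescence.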

[5] = molecular target: Progesterone receptor (Homo sapiens) (UniProt P06401); experiment: qHTS assay to identify small molecule agonists of the progesterone receptor (PR) signaling pathway (AID 1346784; calls by dose curve; further: on the % scale 0 is the no-effect control and ±100 the full control effect; nearly all actives have a fitted effect of over 30% in size)
Progesterone receptor (Homo sapiens), sequence (P06401 whole entry, looked up): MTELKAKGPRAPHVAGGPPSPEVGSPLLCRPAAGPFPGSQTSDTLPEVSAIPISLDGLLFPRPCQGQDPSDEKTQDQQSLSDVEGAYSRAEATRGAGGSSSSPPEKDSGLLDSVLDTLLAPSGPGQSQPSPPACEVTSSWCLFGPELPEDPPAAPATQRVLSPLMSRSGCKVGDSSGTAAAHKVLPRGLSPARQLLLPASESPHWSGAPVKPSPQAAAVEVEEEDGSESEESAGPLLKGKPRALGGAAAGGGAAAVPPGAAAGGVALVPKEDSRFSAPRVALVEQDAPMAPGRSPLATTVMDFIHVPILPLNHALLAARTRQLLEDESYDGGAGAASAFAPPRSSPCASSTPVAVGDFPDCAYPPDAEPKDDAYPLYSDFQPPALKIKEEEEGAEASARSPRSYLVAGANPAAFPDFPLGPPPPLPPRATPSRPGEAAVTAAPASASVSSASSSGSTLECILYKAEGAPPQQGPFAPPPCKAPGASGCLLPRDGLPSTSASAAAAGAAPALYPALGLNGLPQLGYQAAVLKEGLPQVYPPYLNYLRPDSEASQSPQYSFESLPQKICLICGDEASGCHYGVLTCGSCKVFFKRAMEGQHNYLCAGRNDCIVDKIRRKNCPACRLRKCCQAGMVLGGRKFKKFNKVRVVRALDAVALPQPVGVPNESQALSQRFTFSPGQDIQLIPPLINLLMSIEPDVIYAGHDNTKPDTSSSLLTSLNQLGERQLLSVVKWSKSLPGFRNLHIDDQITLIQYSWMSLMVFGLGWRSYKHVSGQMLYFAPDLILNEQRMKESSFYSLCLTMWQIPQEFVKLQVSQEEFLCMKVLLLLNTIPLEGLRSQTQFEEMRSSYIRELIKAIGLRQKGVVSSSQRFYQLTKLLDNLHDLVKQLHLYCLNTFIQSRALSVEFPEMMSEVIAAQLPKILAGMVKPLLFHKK
Summary of the method: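 PR-UAS-bla HEK 293T cells carrying a UAS-driven beta-lactamase reporter were seeded in medium with 2% charcoal-stripped FBS, preincubated 6 hr at 37C, then exposed to compounds in DMSO for 16 hr; agonism was read by LiveBLAzer B/G FRET fluorescence.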

[6] = molecular target: Progesterone receptor (Homo sapiens) (UniProt P06401); experiment: qHTS assay to identify small molecule antagonists of the progesterone receptor (PR) signaling pathway (AID 1346795; active means well fitted inhibition curve with a large enough effect in the signal ratio in the repeat runs, not every such curve was filed as active; the % refers to the signal ratio; further: potency means the concentration at half of the fitted maximal effect)
Summary of the method: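 PR-UAS-bla HEK293T cells carrying a UAS-driven beta-lactamase reporter were plated in medium with 2% charcoal-stripped FBS and rested 6 hr at 37C. Compounds were added with 1 nM R5020 (final) for 16 hr, then FRET substrate loaded 2 hr at room temperature.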

[7] = qHTS assay to identify small molecule antagonists of the progesterone receptor (PR) signaling pathway - cell viability counter screen (AID 1346798); further: nearly all actives have a fitted effect of over 50% in size; further: potency means the concentration at half of the fitted maximal effect
Summary of the method: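 PR-UAS-bla HEK293T cells in medium with 2% charcoal-stripped FBS were treated with compounds plus R5020 for 16 hr at 37C. Cell viability was then read by CellTiter-Glo luminescence after 30 min at room temperature in the same wells.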

[8] = qHTS assay to identify small molecule agonists of the progesterone receptor (PR) signaling pathway - cell viability counter screen (AID 1346799; calls by dose curve; further: on the % scale 0 is the no-effect control and ±100 the full control effect; nearly all actives have a fitted effect of over 45% in size)
Summary of the method: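 PR-UAS-bla HEK293T cells, 3,000 per well in medium with 2% charcoal-stripped FBS, were preincubated 6 hr at 37C, then exposed to compounds for 16 hr; viability was read as CellTiter-Glo luminescence after 30 min at room temperature.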

[9] = qHTS assay to identify small molecule antagonists of the TGF-beta/Smad signaling pathway - cell viability counter screen (AID 1346824); further: nearly all actives have a fitted effect of over 50% in size; further: potency means the concentration at half of the fitted maximal effect
Summary of the method: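 SBE-bla HEK 293T cells were plated overnight at 37 C, then given compounds in DMSO plus TGF-beta1 (added as 0.25 ng/mL solution) for 5 hr. After the bla read, CellTiter-Glo was added to the same wells and luminescence read after 30 min at room temperature.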

[10] = qHTS assay to identify small molecule agonists of the TGF-beta/Smad signaling pathway - cell viability counter screen (AID 1346829); further: nearly all actives have a fitted effect of over 45% in size; further: potency means the concentration at half of the fitted maximal effect
Summary of the method: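 CellTiter-Glo luminescence readout; SBE-bla HEK 293T cells, overnight plating, compound 5 hr at 37 C/5% CO2, then bla substrate 2 hr RT, then CellTiter-Glo 30 min RT.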

[11] = qHTS assay to identify small molecule agonists of the TGF-beta/Smad signaling pathway (AID 1346859; active means well fitted activation curve with a large enough effect in the signal ratio in the repeat runs, not every such curve was filed as active; the % refers to the signal ratio; further: series mostly up to about 77 µM; on the % scale 0 is the no-effect control and ±100 the full control effect)
Summary of the method: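 HEK 293T cells stably carrying a beta-lactamase reporter driven by the Smad binding element were seeded overnight, exposed to DMSO-dissolved compounds for 5 hr at 37 C, 5% CO2, then loaded with FRET substrate for 2 hr at room temperature.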

[12] = molecular target: Thyrotropin-releasing hormone receptor (Homo sapiens) (UniProt P34981); experiment: qHTS assay to identify small molecule antagonists of the thyrotropin-releasing hormone receptor (TRHR) signaling pathway (AID 1346877; active means well fitted inhibition curve with a large enough effect in the repeat runs, not every such curve was filed as active; further: series mostly up to about 51 µM; on the % scale 0 is the no-effect control and ±100 the full control effect)
Thyrotropin-releasing hormone receptor (Homo sapiens), sequence (P34981 whole entry, looked up): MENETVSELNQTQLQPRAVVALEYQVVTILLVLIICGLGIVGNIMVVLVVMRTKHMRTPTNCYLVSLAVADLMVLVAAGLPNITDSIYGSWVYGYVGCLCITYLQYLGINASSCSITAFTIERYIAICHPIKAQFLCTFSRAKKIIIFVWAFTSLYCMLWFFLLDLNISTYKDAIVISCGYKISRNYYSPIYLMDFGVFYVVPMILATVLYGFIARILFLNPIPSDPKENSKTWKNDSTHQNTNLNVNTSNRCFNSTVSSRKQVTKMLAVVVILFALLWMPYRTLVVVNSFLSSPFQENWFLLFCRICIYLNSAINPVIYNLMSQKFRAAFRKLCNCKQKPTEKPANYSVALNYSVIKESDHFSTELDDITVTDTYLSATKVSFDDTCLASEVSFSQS
Summary of the method: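 TRHR-expressing HEK293 cells were seeded, cultured 18 h at 37 °C, then loaded with calcium dye for 2 h. Compounds were pre-incubated 5 min at room temperature before 1 nM TRH (final) was added, and kinetic fluorescence was recorded for 3 min.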

[13] = molecular target: Thyrotropin-releasing hormone receptor (Homo sapiens) (UniProt P34981); experiment: qHTS assay to identify small molecule agonists of the thyrotropin-releasing hormone receptor (TRHR) signaling pathway (AID 1346891; calls by dose curve; further: series mostly up to about 58 µM; on the % scale 0 is the no-effect control and ±100 the full control effect)
Summary of the method: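 TRHR-expressing HEK293 cells were plated 18 h at 37 °C/5% CO2, loaded with calcium dye 2 h at 37 °C, then given compound in DMSO; fluorescence was read kinetically for 3 min at 1 s intervals.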

[14] = Human pregnane X receptor (PXR) small molecule agonists, qHTS cell viability counter screen (AID 1346977); further: on the % scale 0 is the no-effect control and ±100 the full control effect; nearly all actives have a fitted effect of over 50% in size
Summary of the method: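 PXR-Luc HepG2 cells in medium with 5% charcoal-stripped FBS were pre-incubated 5hr, then exposed to compounds for 24hr at 37C. Viability was read in the same wells by CellTiter-Fluor fluorescence, reagent added after 23hr with a 1hr incubation.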

[15] = Caspase-3/7 induction in HepG2 cells by small molecules, qHTS assay (AID 1346978); further: on the % scale 0 is the no-effect control and ±100 the full control effect; nearly all actives have a fitted effect of over 15% in size
Summary of the method: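 Wild-type HepG2 cells (2,000/well) were settled 5 h at 37 C, 5% CO2, then exposed to compounds in DMSO for 17 h. Caspase-3/7 activity was read by luminescence 30 min after adding Caspase-Glo 3/7 reagent at room temperature.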

[16] = molecular target: Androgen receptor (Homo sapiens) (UniProt P10275); experiment: qHTS assay to identify small molecule agonists of the androgen receptor (AR) signaling pathway in the presence of an antagonist (AID 1259381; calls by dose curve; further: on the % scale 0 is the no-effect control and ±100 the full control effect; nearly all actives have a fitted effect of over 15% in size)
Androgen receptor (Homo sapiens), sequence (P10275 whole entry, looked up): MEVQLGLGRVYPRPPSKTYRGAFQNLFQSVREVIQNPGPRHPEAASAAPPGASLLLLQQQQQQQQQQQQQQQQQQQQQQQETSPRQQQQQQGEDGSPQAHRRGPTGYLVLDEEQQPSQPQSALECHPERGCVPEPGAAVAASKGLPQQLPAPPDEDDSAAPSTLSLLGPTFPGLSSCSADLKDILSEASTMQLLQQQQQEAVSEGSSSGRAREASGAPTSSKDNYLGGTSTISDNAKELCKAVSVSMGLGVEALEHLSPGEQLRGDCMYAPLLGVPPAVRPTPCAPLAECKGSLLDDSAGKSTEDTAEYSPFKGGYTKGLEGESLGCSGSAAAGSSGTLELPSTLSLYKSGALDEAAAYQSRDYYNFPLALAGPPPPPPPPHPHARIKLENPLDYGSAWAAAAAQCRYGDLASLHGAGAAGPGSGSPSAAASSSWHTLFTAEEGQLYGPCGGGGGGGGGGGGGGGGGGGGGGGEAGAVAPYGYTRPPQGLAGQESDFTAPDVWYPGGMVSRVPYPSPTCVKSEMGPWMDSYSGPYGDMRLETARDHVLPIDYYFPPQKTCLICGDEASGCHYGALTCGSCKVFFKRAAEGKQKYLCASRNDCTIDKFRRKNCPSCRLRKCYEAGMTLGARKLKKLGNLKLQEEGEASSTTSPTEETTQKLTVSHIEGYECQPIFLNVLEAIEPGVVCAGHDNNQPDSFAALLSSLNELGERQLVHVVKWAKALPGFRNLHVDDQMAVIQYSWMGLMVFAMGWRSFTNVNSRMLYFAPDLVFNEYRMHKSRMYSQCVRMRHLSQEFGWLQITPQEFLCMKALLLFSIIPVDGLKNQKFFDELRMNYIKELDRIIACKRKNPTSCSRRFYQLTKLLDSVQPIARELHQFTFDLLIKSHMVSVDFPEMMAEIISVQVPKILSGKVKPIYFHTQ
Summary of the method: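 MDA-kb2 human breast carcinoma cells carrying an MMTV-luciferase reporter (AR- and GR-responsive) were treated with compounds at 15 concentrations plus 3.0uM final nilutamide for 16hr at 37C without CO2; luminescence was read after ONE-Glo addition.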

[17] = molecular target: Estrogen receptor (Homo sapiens) (UniProt P03372); experiment: qHTS assay to identify small molecule agonists of the estrogen receptor alpha (ER-alpha) signaling pathway in the presence of an antagonist (AID 1259383; calls by dose curve; further: nearly all actives have a fitted effect of over 15% in size; further: potency means the concentration at half of the fitted maximal effect)
Estrogen receptor (Homo sapiens), sequence (P03372 whole entry, looked up): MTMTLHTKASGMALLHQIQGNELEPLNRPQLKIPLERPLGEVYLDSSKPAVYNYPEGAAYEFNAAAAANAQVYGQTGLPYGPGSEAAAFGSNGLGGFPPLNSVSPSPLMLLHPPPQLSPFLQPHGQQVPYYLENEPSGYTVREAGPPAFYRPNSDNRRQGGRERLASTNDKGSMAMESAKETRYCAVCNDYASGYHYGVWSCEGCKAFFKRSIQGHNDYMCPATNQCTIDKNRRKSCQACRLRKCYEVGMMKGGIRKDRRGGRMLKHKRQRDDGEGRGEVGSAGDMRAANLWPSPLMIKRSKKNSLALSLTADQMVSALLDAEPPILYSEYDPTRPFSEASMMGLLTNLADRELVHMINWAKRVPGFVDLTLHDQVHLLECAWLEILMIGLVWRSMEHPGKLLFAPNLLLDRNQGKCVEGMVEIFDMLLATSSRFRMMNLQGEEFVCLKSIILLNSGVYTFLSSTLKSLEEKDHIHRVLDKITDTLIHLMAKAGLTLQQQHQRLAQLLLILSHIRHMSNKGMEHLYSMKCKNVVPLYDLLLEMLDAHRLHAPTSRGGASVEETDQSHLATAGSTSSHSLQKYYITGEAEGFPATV
Summary of the method: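 VM7Luc4E2 cells (endogenous full-length ER-alpha, 4×ERE-luciferase) were precultured 5 days in phenol red-free medium with 10% charcoal-stripped FBS, given 10.0nM ICI-182,780 (final), then treated with compounds at 15 concentrations for 22hr at 37C; luminescence read with ONE-Glo.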

[18] = molecular target: Thyrotropin receptor (Homo sapiens) (UniProt P16473); experiment: qHTS assay to identify small molecule antagonists of the thyroid stimulating hormone receptor (TSHR) signaling pathway (AID 1259385; calls by dose curve; further: on the % scale 0 is the no-effect control and ±100 the full control effect; nearly all actives have a fitted effect of over 20% in size)
Thyrotropin receptor (Homo sapiens), sequence (P16473 whole entry, looked up): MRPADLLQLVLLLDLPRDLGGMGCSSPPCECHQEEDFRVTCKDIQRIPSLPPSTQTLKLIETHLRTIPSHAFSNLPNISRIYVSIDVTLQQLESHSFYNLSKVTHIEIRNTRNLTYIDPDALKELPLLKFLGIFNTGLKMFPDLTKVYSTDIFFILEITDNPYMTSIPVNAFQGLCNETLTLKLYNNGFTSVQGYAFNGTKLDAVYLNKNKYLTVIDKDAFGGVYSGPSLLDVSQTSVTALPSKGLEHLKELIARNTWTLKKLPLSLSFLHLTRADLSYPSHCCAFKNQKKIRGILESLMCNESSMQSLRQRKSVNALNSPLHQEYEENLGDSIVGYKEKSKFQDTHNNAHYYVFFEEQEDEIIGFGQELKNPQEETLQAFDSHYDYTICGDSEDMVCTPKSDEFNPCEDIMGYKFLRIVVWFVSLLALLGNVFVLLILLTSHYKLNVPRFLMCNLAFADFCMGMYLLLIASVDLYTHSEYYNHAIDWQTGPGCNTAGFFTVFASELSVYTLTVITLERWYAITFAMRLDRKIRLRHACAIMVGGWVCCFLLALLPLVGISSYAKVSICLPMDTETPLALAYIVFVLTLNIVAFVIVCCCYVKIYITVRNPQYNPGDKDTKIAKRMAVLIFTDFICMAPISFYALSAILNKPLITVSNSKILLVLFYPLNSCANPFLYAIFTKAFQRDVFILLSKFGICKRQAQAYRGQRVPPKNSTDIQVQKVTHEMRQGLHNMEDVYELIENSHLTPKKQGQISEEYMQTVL
Summary of the method: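 TSHR-HEK293 cells were plated and held 18 h at 37C/5% CO2, then given compound plus Ro20-1724 and stimulated with TSH at 1.5 ng/mL final. After 30 min at room temperature, cAMP was detected with cAMP-d2/anti-cAMP-cryptate (1 h) by fluorescence.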

[19] = qHTS assay to identify small molecule agonists of the estrogen receptor beta (ER-beta) signaling pathway - cell viability counter screen (AID 1259380); further: potency means the concentration at half of the fitted maximal effect; nearly all actives have a fitted effect of over 30% in size
Summary of the method: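 ER-beta-UAS-bla HEK293T cells in medium with 2% charcoal-stripped FBS were preincubated 6 hr at 37C, dosed with compound in DMSO for 16 hr, then after the bla read, CellTiter-Glo was added for 30 min at room temperature; luminescence recorded.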

c1cc2c3c(c1)ccc1cccc(c13)C2
inactive: Potency [1] | Potency [2] | outcome [3] | Potency [4] | outcome [5] | Potency [6] | Potency [7] | Potency [8] | Potency [9] | Potency [10] | Potency [11] | Potency [12] | Potency [13] | Potency [14] | Potency [15]

O=C(NO)c1ccccc1
inactive: Potency [1] | Potency [16] | outcome [3] | Potency [10] | Potency [11] | Potency [12] | Potency [13] | Potency [14] | Potency [15]

Clc1nc2ccccc2s1
inactive: Potency [1] | Potency [2] | Potency [17] | outcome [3] | Potency [18] | outcome [5] | Potency [7] | Potency [8] | Potency [9] | Potency [10] | Potency [11] | Potency [12] | Potency [13] | Potency [14] | Potency [15]

O=C1c2c(O)ccc([N+](=O)[O-])c2C(=O)c2c([N+](=O)[O-])ccc(O)c21
inactive: Potency [17] | Potency [18] | Potency [11] | Potency [15]
active: Potency [1] 27.1 µM | Potency [2] 17.1 µM | Potency [4] 24.1 µM | Potency [7] 24.1 µM | Potency [9] 48.5 µM | Potency [10] 48.5 µM

Oc1cc2ccccc2cc1O
inactive: Potency [1] | Potency [16] | Potency [2] | Potency [17] | outcome [3] | Potency [18] | outcome [5] | Potency [6] | Potency [7] | Potency [8] | Potency [9] | Potency [10] | Potency [15]

CCCCCCCOC(=O)c1ccc(O)cc1
inactive: Potency [1] | Potency [7] | Potency [9] | Potency [10] | Potency [11] | Potency [14]
active: Potency [19] 30.7 µM and 24.3 µM | Potency [17] 48.6 µM | Potency [6] 24.4 µM and 38.6 µM

CCCCCCCCCCCCCCCCCO
inactive: activity change, negative = cytotoxicity [1] 1.97% [at 19 µM] | activation [16] -1.33% [at 19 µM] | activity change, negative = cytotoxicity [2] 3.37% [at 19 µM] | activation [17] -1.67% [at 19 µM] | activation [5] -3.68% [at 19 µM] | activity change, negative = inhibition [6] 1.26% [at 18.9 µM] | activity change, negative = cytotoxicity [7] -7.24% [at 18.9 µM] | activity change, negative = cytotoxicity [8] -18.8% [at 19 µM] | viability change, negative = cytotoxic [9] -8.2% [at 15.8 µM] | activity change, negative = cytotoxicity [10] -0.289% [at 15.8 µM] | activation [11] -0.867% [at 15.8 µM] | activity, negative = inhibition [12] 0.827% [at 10.5 µM] | activation [13] 0.0338% [at 11.8 µM] | activity change, negative = cytotoxicity [14] 3.58% [at 19 µM] | caspase activation [15] 0.39% [at 19 µM]

Oc1ccc(-c2ccc(O)cc2)cc1
inactive: Potency [1] | Potency [2] | outcome [3] | Potency [18] | Potency [4] | Potency [7] | Potency [8] | Potency [10] | Potency [11] | Potency [12] | Potency [15]
